Unmarked numbers belong to inactive results.
Key:
Experiment in all cases: log2 ratio of Biotin-Ahx-Ub-VS probe labelling (fragment/DMSO); higher = less target engagement (more negative = stronger competition), active = hit call of the paper (q ≤ 0.05, log2 ratio ≤ -1)
Conditions in all cases: compound concentration: 200 uM; treatment time: 3 h
OTUD6B = biological target: T1, OTUD6B (UniProt Q8N6M0)
T1 sequence (whole entry): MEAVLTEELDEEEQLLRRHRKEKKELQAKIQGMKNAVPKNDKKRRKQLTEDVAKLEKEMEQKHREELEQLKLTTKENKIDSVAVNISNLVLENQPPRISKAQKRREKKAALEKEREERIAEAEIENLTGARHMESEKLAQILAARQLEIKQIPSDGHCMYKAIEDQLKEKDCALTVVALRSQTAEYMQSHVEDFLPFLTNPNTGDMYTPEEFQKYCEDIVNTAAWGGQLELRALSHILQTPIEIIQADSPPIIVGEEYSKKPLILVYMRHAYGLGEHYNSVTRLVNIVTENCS
Method in brief: (§1)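 Labelling with Biotin-Ahx-Ub-VS (0.5 µM final, 1 h) followed a 3 h triplicate treatment of HEK293T lysate (495 µg per sample, Tris/CHAPS/IGEPAL buffer with protease inhibitors) with fragment at 200 µM or vehicle. Labelled DUBs were NeutrAvidin-enriched, digested with LysC and trypsin, and run by diaPASEF LC-MS/MS. The values, average log2 fragment/vehicle ratios by unpaired t-test, come from global-median-normalised Spectronaut label-free quantities. Proteins with ≥2 unique peptides were used.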

OTUD7B = biological target: T2, OTUD7B (UniProt Q6GQQ9)
T2 sequence (whole entry): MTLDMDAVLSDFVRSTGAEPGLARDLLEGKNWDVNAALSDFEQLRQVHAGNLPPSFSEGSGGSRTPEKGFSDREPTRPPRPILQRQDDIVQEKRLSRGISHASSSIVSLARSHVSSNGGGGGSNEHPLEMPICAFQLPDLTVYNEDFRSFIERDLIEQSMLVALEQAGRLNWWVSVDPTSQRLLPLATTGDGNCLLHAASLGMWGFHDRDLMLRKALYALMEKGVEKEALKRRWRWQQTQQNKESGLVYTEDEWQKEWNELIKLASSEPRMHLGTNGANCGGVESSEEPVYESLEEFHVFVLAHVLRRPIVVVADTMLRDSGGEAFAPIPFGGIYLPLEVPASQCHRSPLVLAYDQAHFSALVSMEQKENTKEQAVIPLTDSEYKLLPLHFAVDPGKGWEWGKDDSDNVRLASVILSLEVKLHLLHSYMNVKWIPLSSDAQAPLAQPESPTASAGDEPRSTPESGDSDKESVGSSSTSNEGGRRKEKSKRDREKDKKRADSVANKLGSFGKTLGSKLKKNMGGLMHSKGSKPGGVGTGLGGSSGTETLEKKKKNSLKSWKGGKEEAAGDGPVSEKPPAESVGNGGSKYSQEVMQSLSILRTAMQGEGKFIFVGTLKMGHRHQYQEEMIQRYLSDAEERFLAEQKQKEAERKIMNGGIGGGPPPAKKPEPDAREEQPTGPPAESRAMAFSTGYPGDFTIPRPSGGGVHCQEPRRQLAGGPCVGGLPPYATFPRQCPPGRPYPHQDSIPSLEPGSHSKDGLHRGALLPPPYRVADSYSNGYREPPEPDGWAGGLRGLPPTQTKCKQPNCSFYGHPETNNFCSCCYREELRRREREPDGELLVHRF
Method in brief: as §1

PRPF8 = PRPF8 (UniProt Q6P2Q9)
Method in brief: as §1

PSMD7 = biological target: T3, PSMD7 (UniProt P51665)
T3 sequence (whole entry): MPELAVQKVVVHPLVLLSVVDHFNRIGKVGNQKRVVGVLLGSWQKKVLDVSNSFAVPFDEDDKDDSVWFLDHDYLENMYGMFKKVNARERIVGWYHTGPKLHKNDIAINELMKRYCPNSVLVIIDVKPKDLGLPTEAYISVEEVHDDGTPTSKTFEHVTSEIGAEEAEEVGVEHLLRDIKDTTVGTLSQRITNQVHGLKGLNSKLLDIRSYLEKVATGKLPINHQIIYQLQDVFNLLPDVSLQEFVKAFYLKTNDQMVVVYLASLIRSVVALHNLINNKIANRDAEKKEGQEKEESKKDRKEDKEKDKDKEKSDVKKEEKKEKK
Method in brief: as §1

UCHL1 = UCHL1 (UniProt P09936)
Sequence of UCHL1 (P09936 whole entry, looked up): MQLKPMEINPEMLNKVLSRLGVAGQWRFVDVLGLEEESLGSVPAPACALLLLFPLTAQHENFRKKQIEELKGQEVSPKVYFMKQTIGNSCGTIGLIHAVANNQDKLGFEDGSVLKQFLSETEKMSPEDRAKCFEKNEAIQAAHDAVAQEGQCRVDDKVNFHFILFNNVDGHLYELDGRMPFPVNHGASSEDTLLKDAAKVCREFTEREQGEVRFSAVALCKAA
Method in brief: as §1

UCHL3 = biological target: T4, UCHL3 (UniProt P15374)
T4 sequence (whole entry): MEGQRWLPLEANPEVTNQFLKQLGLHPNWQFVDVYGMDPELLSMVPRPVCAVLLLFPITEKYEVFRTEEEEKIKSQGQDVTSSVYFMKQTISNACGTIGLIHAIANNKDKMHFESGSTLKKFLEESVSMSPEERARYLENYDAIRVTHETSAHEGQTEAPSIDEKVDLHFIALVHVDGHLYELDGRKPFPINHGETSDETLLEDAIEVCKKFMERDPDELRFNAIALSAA
Method in brief: as §1

UCHL5 = biological target: T5, UCHL5 (UniProt Q9Y5K5)
T5 sequence (whole entry): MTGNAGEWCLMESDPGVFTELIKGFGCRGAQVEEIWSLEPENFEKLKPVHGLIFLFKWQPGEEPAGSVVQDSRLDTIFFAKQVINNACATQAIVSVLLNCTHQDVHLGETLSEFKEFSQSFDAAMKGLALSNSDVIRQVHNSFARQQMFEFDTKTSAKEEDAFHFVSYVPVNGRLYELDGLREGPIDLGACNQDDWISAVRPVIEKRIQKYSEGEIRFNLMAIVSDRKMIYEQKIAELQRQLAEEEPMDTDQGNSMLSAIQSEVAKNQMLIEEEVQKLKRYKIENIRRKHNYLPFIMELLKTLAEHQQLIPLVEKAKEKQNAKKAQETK
Method in brief: as §1

USP10 = USP10 (UniProt Q14694)
Sequence of USP10 (Q14694 whole entry): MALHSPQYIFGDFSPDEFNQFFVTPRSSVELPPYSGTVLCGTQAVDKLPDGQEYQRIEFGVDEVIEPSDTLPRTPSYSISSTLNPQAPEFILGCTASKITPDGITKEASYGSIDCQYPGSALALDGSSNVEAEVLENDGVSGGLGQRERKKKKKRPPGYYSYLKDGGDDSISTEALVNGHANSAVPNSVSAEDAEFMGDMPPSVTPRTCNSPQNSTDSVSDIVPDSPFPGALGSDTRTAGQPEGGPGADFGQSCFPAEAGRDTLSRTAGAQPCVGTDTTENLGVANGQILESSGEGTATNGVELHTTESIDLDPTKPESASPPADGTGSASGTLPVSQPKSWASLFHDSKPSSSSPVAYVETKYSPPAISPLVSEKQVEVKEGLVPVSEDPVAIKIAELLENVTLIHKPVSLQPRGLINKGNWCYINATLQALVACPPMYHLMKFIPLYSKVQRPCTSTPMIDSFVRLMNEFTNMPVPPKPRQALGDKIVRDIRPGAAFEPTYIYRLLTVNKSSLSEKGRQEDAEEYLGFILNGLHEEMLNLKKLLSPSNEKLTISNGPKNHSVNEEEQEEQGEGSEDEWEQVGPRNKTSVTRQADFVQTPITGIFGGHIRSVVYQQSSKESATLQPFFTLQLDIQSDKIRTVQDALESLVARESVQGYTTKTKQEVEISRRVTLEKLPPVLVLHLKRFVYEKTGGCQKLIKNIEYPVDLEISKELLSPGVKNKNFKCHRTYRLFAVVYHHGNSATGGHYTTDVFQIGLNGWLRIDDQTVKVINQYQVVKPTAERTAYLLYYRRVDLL
Method in brief: as §1

USP15 = biological target: T6, USP15 (UniProt Q9Y4E8)
T6 sequence (whole entry): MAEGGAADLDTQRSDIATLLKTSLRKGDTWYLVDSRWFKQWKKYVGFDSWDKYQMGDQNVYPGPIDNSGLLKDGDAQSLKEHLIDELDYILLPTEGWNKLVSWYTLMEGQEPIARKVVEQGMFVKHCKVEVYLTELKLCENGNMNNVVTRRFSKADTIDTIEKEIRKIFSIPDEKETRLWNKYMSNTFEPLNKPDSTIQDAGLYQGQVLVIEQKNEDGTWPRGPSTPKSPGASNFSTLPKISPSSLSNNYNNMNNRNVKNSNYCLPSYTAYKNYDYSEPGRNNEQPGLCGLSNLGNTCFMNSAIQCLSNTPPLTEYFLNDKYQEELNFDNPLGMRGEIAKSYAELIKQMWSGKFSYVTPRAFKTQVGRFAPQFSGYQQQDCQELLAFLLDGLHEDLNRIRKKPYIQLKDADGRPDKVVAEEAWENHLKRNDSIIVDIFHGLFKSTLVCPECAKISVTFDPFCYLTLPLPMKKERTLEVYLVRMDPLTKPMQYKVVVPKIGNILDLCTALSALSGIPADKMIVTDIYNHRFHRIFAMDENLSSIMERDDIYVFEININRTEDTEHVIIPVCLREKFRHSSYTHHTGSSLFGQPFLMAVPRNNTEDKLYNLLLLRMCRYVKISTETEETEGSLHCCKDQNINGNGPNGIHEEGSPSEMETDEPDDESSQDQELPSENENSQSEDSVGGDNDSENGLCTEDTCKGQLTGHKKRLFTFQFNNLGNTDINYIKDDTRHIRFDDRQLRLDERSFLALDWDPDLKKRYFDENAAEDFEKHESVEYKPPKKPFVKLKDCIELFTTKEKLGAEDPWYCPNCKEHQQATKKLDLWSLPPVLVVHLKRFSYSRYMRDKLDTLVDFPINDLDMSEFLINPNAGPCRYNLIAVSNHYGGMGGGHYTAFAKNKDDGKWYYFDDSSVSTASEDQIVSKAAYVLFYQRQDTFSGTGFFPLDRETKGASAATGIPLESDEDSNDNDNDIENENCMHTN
Method in brief: as §1

USP16 = USP16 (UniProt Q9Y5T5)
Sequence of USP16 (Q9Y5T5 whole entry, looked up): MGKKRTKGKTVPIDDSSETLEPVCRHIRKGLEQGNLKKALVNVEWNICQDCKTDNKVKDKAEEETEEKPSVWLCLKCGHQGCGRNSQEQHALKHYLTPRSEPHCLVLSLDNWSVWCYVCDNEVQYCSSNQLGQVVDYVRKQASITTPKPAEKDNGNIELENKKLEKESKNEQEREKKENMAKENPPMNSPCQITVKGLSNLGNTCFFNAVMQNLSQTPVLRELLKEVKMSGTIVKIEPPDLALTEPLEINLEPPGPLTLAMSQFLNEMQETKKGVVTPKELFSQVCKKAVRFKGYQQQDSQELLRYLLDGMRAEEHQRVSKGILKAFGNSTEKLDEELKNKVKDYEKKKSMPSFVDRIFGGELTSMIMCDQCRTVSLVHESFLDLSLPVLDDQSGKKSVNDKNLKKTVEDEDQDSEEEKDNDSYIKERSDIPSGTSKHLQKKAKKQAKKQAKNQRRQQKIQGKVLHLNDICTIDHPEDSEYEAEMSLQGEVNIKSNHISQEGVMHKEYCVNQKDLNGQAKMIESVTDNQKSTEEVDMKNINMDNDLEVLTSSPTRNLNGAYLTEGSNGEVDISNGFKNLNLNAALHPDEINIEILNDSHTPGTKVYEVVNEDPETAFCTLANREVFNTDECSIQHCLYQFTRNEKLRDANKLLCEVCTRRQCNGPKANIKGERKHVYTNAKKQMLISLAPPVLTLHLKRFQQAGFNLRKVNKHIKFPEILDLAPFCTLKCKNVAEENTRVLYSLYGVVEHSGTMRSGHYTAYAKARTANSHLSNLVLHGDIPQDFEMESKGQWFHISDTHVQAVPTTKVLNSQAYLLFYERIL
Method in brief: as §1

Structure (SMILES) | log2 ratio of Biotin-Ahx-Ub-VS probe labelling (OTUD6B) | log2 ratio of Biotin-Ahx-Ub-VS probe labelling (OTUD7B) | log2 ratio of Biotin-Ahx-Ub-VS probe labelling (PRPF8) | log2 ratio of Biotin-Ahx-Ub-VS probe labelling (PSMD7) | log2 ratio of Biotin-Ahx-Ub-VS probe labelling (UCHL1) | log2 ratio of Biotin-Ahx-Ub-VS probe labelling (UCHL3) | log2 ratio of Biotin-Ahx-Ub-VS probe labelling (UCHL5) | log2 ratio of Biotin-Ahx-Ub-VS probe labelling (USP10) | log2 ratio of Biotin-Ahx-Ub-VS probe labelling (USP15) | log2 ratio of Biotin-Ahx-Ub-VS probe labelling (USP16)
C#Cc1cccc(NC(=O)CCl)c1 | -0.196 | -1.43 (active) | 0.296 | -0.0915 | -1.61 (active) | -1.39 (active) | -0.324 | -0.0542 | -0.414 | -0.23
NC(=O)C(Cc1ccccc1)NC(=O)CCl (stereo not given) | -0.129 | -0.38 | -0.0593 | -0.0419 | -1.73 (active) | 0.313 | -0.295 | -0.0595 | -0.0229 | 0.0723
O=C(CCl)Nc1cccc(C(=O)N2CCSCC2)c1 | -0.0782 | -0.71 | -0.00865 | -0.0955 | -0.784 | 0.0211 | -0.176 | -0.156 | -0.164 | -0.0446
O=C(CCl)NC1(c2ccc3c(c2)OCCO3)CCCC1 | -0.0936 | -0.638 | -0.154 | -0.208 | -1.32 (active) | -0.106 | -0.537 | -0.203 | -0.213 | -0.316
CC(=O)Nc1ccc(NC(=O)CCl)cc1 | -0.276 | -1.13 (active) | 0.0134 | -0.163 | -0.918 | 0.206 | -0.201 | -0.113 | -0.154 | -0.288
O=C(CCl)N1c2ccccc2NC(=O)C12CCCC2 | -0.0738 | -0.0903 | -0.16 | 0.0949 | -0.493 | 0.749 | -0.148 | -0.393 | 0.113 | 0.103
CN(C)S(=O)(=O)c1ccccc1CNC(=O)CCl | -0.265 | -0.0445 | -0.0375 | -0.18 | -1.18 (active) | 0.0942 | -0.199 | -0.156 | -0.0655 | 0.14
CC(NC(=O)CCl)c1cnn(C2CC2)c1 (stereo not given) | -0.174 | -1.99 (active) | -0.0754 | -0.168 | -1.3 (active) | 0.329 | -0.187 | -0.103 | -0.182 | -0.19
O=C(CCl)NC1CCS(=O)(=O)c2ccccc21 (stereo not given) | -0.258 | -1.79 (active) | -0.00882 | -0.335 | -1.81 (active) | 0.125 | -0.554 | 0.0657 | -0.242 | -0.0991
Cl.O=C(CN1CCN(C(=O)CCl)CC1)Nc1ccc(F)cc1 | 0.226 | 0.0571 | 0.0678 | 0.149 | -1.2 (active) | 0.501 | -0.0699 | -0.0791 | -0.113 | 0.138
O=C(CCl)N1CCOC(c2cccc(F)c2)C1 (stereo not given) | -0.268 | -1.75 (active) | -0.107 | -0.115 | -1.68 (active) | 0.156 | -0.463 | -0.284 | -0.387 | 0.0465
O=C(CCl)N[C@H]1CC[C@@H](CO)CC1 | -0.662 | -1.44 (active) | -0.24 | -0.201 | -2.47 (active) | -0.884 | -0.9 | -0.226 | -0.938 | -0.292
O=C(CCl)N1CC=C(c2c[nH]c3ccccc23)CC1 | -0.33 | -0.605 | 0.0222 | 0.00731 | -1.12 (active) | 0.00279 | -0.387 | -0.299 | -1.46 (active) | 0.156
Cc1cccc(N2CCC(NC(=O)CCl)C2=O)c1 (stereo not given) | -0.339 | -1.61 (active) | -0.232 | -0.248 | -1.87 (active) | 0.0361 | -0.503 | -0.133 | -0.299 | -0.021
Cl.O=C(CCl)N1CCn2cncc2C1 | -0.541 | -0.166 | 0.208 | 0.0226 | -1.37 (active) | 0.291 | 0.0547 | -0.131 | -0.372 | -0.425
CCC(NC(=O)CCl)c1ccc(Cl)cc1 (stereo not given) | 0.0691 | -1.12 (active) | 0.164 | -0.0211 | -1.12 (active) | 0.495 | -0.175 | -0.0683 | -0.0837 | -0.0971
Cl.O=C(CCl)NCc1ccnc(Oc2ccccc2F)c1 | -0.263 | -0.533 | -0.054 | -0.0622 | -1.49 (active) | 0.27 | -0.282 | -0.187 | -0.115 | 0.275
N#Cc1ccccc1N1CCN(C(=O)CCl)CC1 | -0.533 | -0.626 | -0.322 | -0.0914 | -2.04 (active) | -0.341 | -0.894 | -0.051 | -0.781 | -0.37
